# PubChem BioAssay (EPA / NIEHS)
# Where a structure was tested more than once in an assay, its records may differ in their call. The source made the active and inactive calls. The calls were made as follows: active = hit-call score of the fitted dose curve at least 0.9, where 1 is the maximum; inactive = score below 0.9.
# Read-out: CD69, CD69 (gene 969)
# Assay: BSK_SAg_CD69: BioMAP Diversity Plus: SAg Assay for CD69 Biomarker Activity (AID 2283089)
# Settings: primary human HUVEC with PBMC; actives raise or lower the signal
# Procedure: BSK_SAg is a cell-based, multiplexed-readout assay that uses umbilical vein endothelium and peripheral blood mononuclear cells, a human vascular primary cell co-culture, with measurements taken at 24 hours after chemical dosing in a 96-well plate.BSK_SAg_CD69 is one of 10 assay component(s) measured or calculated from the BSK_SAg assay. It is designed to make measurements of enzyme-linked immunosorbent assay, a form of binding reporter, as detected with fluorescence intensity signals by Enzyme-linked immunosorbent assay technology.Data from the assay component BSK_SAg_CD69 was analyzed into 1 assay endpoint. This assay endpoint, BSK_SAg_CD69, was analyzed with bidirectional fitting relative to DMSO as the negative control and baseline of activity. Using a type of binding reporter, gain or loss-of-signal activity can be used to understand changes in the signaling as they relate to the gene CD69. Furthermore, this assay endpoint can be referred to as a primary readout, because this assay has produced multiple assay endpoints where this one serves a signaling function. To generalize the intended target to other relatable targets, this assay endpoint is annotated to the cytokine intended target family, where the subfamily is inflammatory factor.
# The levels of cell surface (or secreted, indicated by the prefix "s") biomarker endpoints were measured by ELISA. Overt cytotoxicity to cells in confluent adherent cultures (all systems other than the BT system) was assessed by measuring total protein levels using sulforhodamine B (SRB) staining in parallel cultures at the time of biomarker measurements, indicated as SRB endpoints. For proliferation assays for adherent cell types, individual cell types are cultured at sub-confluence and relative cell numbers quantified by SRB staining at time points optimized for each system (48 h: 3C and CASM3C systems; 72 h: BT and HDF3CGF systems; 96 h: SAg system). SRB was performed by staining cells with 0.1% SRB after fixation with 10% TCA and reading wells at 560 nm.Viability and proliferation of PBMC (T cells) was quantified by Alamar Blue reduction for the SAg and BT systems. For PBMC viability (referred to as PBMC Cytotoxicity within the assay endpoint names), cells were plated (75,000/well in a 96-well plate) and then chemical samples added for 1 h before addition of activators, SEB and TSST-1 (20 ng/mL final concentration each). Cells were incubated for 90 h. Then, Alamar Blue (20 uL/well) (Invitrogen, Cat DAL1100) was added for 6 h, and the plates were read with a fluorescence microplate reader at 546/580 nm (excitation/emission). For PBMC proliferation, cells were plated and activated as above but incubated for only 16 h prior to addition of Alamar Blue. Plates were read after 6 h.
SMILES,outcome,AC50
CC(C)c1ccc(CO)cc1,inactive,
COP(=S)(OC)Oc1ccc(Sc2ccc(OP(=S)(OC)OC)cc2)cc1,,13.6 µM (active)
O=C(O)C(F)(F)C(F)(F)C(F)(F)C(F)(F)C(F)(F)C(F)(F)C(F)(F)C(F)(F)C(F)(F)C(F)(F)F,inactive,30.5 µM (active)
ClCC(Cl)CCl,inactive,
C=C(C)C(=O)[O][Sn]([CH2]CCC)([CH2]CCC)[CH2]CCC,,0.148 µM (active)
CC(=O)[O][Hg][c]1ccccc1,,1.39 µM (active)
C[C@]12CCC(=O)C[C@@H]1CC[C@@H]1[C@@H]2CC[C@]2(C)[C@@H](O)CC[C@@H]12,inactive,
COP(=S)(OC)Oc1ccc(S(=O)(=O)N(C)C)cc1,inactive,
Nc1cccc2ccccc12,inactive,
CCOP(=S)(OCC)Oc1ccc(S(C)=O)cc1 (stereo not given),inactive,
CCN1CCC2(CC1)COc1cc3c(cc12)N(C(=O)c1ccc(-c2ccc(-c4nnc(C)o4)cc2C)cc1)CC3,,12 µM (active)
O=C(O)CCC(F)(C(F)(F)F)C(F)(F)F,inactive,
O=[N+]([O-])c1ccc2c3c(cccc13)CC2,inactive,
O=C(Nc1ccc2[nH]ccc2c1)c1cc2cc(F)ccc2n1Cc1cccc(F)c1,,10.6 µM (active)
CCC(=O)C(CC(C)N(C)C)(c1ccccc1)c1ccccc1 (stereo not given),inactive,
CCCCCCCCc1ccc(O)cc1,,31.7 µM (active)
CC(C)(C)c1cc(O)ccc1O,,5.54 µM (active)
COC(=O)Cc1ccccc1,inactive,
C=CC(=O)OCCCCCC(C)C,inactive,

SMILES,outcome,AC50
BrCCBr,inactive,
CCCCC(CC)CO[N+](=O)[O-] (stereo not given),inactive,
CC1(C)Cc2cccc(O)c2O1,inactive,
ClC1(Cl)C2(Cl)C3(Cl)C4(Cl)C(Cl)(Cl)C5(Cl)C3(Cl)C1(Cl)C5(Cl)C24Cl (stereo not given),inactive,
Nc1ncc([N+](=O)[O-])s1,inactive,
CC(=O)C(Cl)C(=O)N(C)C (stereo not given),,16.7 µM (active)
CCNc1nc(NC(C)(C)C)nc(SC)n1,,14.6 µM (active)
CC(C)CCCCCCOC(=O)c1ccccc1C(=O)OCCCCCCC(C)C,inactive,
ClC(Cl)=C(Cl)C(Cl)=C(Cl)Cl,inactive,
CN(C)N=O,inactive,
NC(=S)Nc1ccccc1,inactive,
CC(=O)OC(c1ccccc1)C(Cl)(Cl)Cl (stereo not given),inactive,14.2 µM (active)
CC(C)(C)CC(C)(C)c1ccc(O)cc1,,11.5 µM (active)
CCOP(=S)(OCC)SCCS(=O)(=O)CC,inactive,
CCOC(=O)/C=C(C)/C=C/C[C@@H](C)CCCC(C)C,,20 µM (active)
O=c1[nH]c(=O)[nH]c(=O)[nH]1,inactive,
CCOP(=S)(OCC)Oc1nc(Cl)c(Cl)cc1Cl,,20 µM (active)
O=[N+]([O-])c1ccc(O)c([N+](=O)[O-])c1,inactive,
CCSC(C)CC1CC(=O)C(C(CC)=NOC/C=C/Cl)=C(O)C1 (stereo not given),inactive,
